Laboratory results reported in the supplement of paper PMC12645437, “Orthogonal IMiD-Degron Pairs Induce Selective Protein Degradation in Cells” (ACS Chemical Biology, 2025).
Whole data set: some 8,300 sequences, median “log2 fold change of degron read counts, EGFP-low vs EGFP+ sorted cells (limma voom), compound-induced degradation” near -1.1, cut for the highest 2% near 3.2. Many of the other results were omitted from the sample, so the highest values are more common in it than they were.

Target: T1, CRBN, Q96SW2
T1 chain: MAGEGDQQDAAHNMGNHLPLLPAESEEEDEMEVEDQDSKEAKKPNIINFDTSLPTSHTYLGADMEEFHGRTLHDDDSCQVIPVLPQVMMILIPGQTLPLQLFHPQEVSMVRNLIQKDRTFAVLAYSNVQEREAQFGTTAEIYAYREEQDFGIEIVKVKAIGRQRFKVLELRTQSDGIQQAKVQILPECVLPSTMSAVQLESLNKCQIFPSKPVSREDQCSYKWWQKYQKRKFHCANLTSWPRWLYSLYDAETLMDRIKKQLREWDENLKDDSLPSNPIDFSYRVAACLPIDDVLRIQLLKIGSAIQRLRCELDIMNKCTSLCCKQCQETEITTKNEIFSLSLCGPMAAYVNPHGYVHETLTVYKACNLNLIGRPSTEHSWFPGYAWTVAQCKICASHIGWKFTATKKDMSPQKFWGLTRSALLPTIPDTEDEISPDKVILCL
Test: log2 fold change of degron read counts, EGFP-low vs EGFP+ sorted cells (limma voom), compound-induced degradation; higher = more compound-induced degradation of the degron-EGFP fusion; degrons are variants of IKZF1/3 zinc finger 2; compound dose not given here
Settings: Jurkat, 18 h

[1] = compound: compound 19 (5-tert-butyl-thalidomide)
[2] = compound: compound 22 (5-morpholino-thalidomide)
[3] = compound: compound 33 (diphenyl IMiD analogue)
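Also: pooled lentiviral library of zinc finger degron-EGFP fusions in mCherry-positive Jurkat cells, FACS-sorted after compound exposure, with degron abundance counted by next-generation sequencing.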

B1: 46F_47W_49P_50I_52G_53H_54Y_55F_67L_, Q9UKT9 (peptide)
chain: FWCPICGHYFTQKGNLLRHIKL
log2 fold change of degron read counts [1]: -0.542
log2 fold change of degron read counts [2]: -0.321
log2 fold change of degron read counts [3]: -0.506
log2 fold change of degron read counts (compound: thalidomide): -0.28

B2: 46F_47K_49N_50V_52G_53A_54E_55F_67L_, Q9UKT9 (peptide)
chain: FKCNVCGAEFTQKGNLLRHIKL
log2 fold change of degron read counts [1]: -3.18
log2 fold change of degron read counts [2]: -3.1
log2 fold change of degron read counts [3]: -3.12
log2 fold change of degron read counts (compound: thalidomide): -2.1

B3: 46F_47H_49P_50I_52G_53A_54T_55F_67L_, Q9UKT9 (peptide)
chain: FHCPICGATFTQKGNLLRHIKL
log2 fold change of degron read counts [1]: 1.64
log2 fold change of degron read counts [2]: 1.89
log2 fold change of degron read counts [3]: 1.62
log2 fold change of degron read counts (compound: thalidomide): 0.481

B4: 46F_47M_49E_50V_52G_53A_54P_55F_67L_, Q9UKT9 (peptide)
chain: FMCEVCGAPFTQKGNLLRHIKL
log2 fold change of degron read counts [1]: 2.75
log2 fold change of degron read counts [2]: 3.55
log2 fold change of degron read counts [3]: 3.12
log2 fold change of degron read counts (compound: thalidomide): 2.6

B5: 46F_47K_49E_50V_52G_53A_54P_55F_67L_, Q9UKT9 (peptide)
chain: FKCEVCGAPFTQKGNLLRHIKL
log2 fold change of degron read counts [1]: 2.02
log2 fold change of degron read counts [2]: 1.13
log2 fold change of degron read counts [3]: -1.28
log2 fold change of degron read counts (compound: thalidomide): 1.95

B6: 46F_47E_49E_50V_52G_53A_54P_55F_67L_, Q9UKT9 (peptide)
chain: FECEVCGAPFTQKGNLLRHIKL
log2 fold change of degron read counts [1]: 1.65
log2 fold change of degron read counts [2]: -1.41
log2 fold change of degron read counts [3]: 0.683
log2 fold change of degron read counts (compound: thalidomide): 1.6

B7: 46L_47A_49P_50I_52G_53F_54F_55C_67L_, Q9UKT9 (peptide)
chain: LACPICGFFCTQKGNLLRHIKL
log2 fold change of degron read counts [1]: 3.31
log2 fold change of degron read counts [2]: 2.49
log2 fold change of degron read counts [3]: 2.27
log2 fold change of degron read counts (compound: thalidomide): 2.24

B8: 46L_47G_49P_50I_52G_53F_54F_55C_67L_, Q9UKT9 (peptide)
chain: LGCPICGFFCTQKGNLLRHIKL
log2 fold change of degron read counts [1]: 3.27
log2 fold change of degron read counts [2]: 2.15
log2 fold change of degron read counts [3]: 2.31
log2 fold change of degron read counts (compound: thalidomide): 1.94

B9: 46L_47H_49P_50I_52G_53F_54F_55C_67L_, Q9UKT9 (peptide)
chain: LHCPICGFFCTQKGNLLRHIKL
log2 fold change of degron read counts [1]: 2.35
log2 fold change of degron read counts [2]: 2.51
log2 fold change of degron read counts [3]: 2.79
log2 fold change of degron read counts (compound: thalidomide): 2.23

B10: 46L_47C_49P_50I_52G_53F_54F_55C_67L_, Q9UKT9 (peptide)
chain: LCCPICGFFCTQKGNLLRHIKL
log2 fold change of degron read counts [1]: 1.09
log2 fold change of degron read counts [2]: 1.75
log2 fold change of degron read counts [3]: 2.77
log2 fold change of degron read counts (compound: thalidomide): 2.39

B11: 46L_47W_49P_50I_52G_53F_54F_55C_67L_, Q9UKT9 (peptide)
chain: LWCPICGFFCTQKGNLLRHIKL
log2 fold change of degron read counts [1]: 2.66
log2 fold change of degron read counts [2]: 3.04
log2 fold change of degron read counts [3]: 2.81
log2 fold change of degron read counts (compound: thalidomide): 2.05

B12: 46L_47S_49P_50I_52G_53F_54F_55C_67L_, Q9UKT9 (peptide)
chain: LSCPICGFFCTQKGNLLRHIKL
log2 fold change of degron read counts [1]: 2.05
log2 fold change of degron read counts [2]: 1.71
log2 fold change of degron read counts [3]: 2.64
log2 fold change of degron read counts (compound: thalidomide): 2.39

B13: 46F_47V_49N_50Q_52G_53A_54A_55F_67L_, Q9UKT9 (peptide)
chain: FVCNQCGAAFTQKGNLLRHIKL
log2 fold change of degron read counts [1]: -2.28
log2 fold change of degron read counts [2]: -0.788
log2 fold change of degron read counts [3]: -0.293
log2 fold change of degron read counts (compound: thalidomide): -0.146

B14: 46F_47T_49N_50Q_52G_53R_54R_55F_67L_, Q9UKT9 (peptide)
chain: FTCNQCGRRFTQKGNLLRHIKL
log2 fold change of degron read counts [1]: -2.59
log2 fold change of degron read counts [2]: -2.14
log2 fold change of degron read counts [3]: -1.95
log2 fold change of degron read counts (compound: thalidomide): -1.42

B15: 46F_47H_49P_50I_52G_53R_54F_55F_67L_, Q9UKT9 (peptide)
chain: FHCPICGRFFTQKGNLLRHIKL
log2 fold change of degron read counts [1]: -0.744
log2 fold change of degron read counts [2]: -1.72
log2 fold change of degron read counts [3]: -0.739
log2 fold change of degron read counts (compound: thalidomide): -1.66

B16: 46F_47C_49E_50I_52G_53A_54P_55F_67L_, Q9UKT9 (peptide)
chain: FCCEICGAPFTQKGNLLRHIKL
log2 fold change of degron read counts [1]: 3.63
log2 fold change of degron read counts [2]: 2.99
log2 fold change of degron read counts [3]: 1.57
log2 fold change of degron read counts (compound: thalidomide): 2.05

B17: 46F_47C_49E_50Q_52G_53A_54P_55F_67L_, Q9UKT9 (peptide)
chain: FCCEQCGAPFTQKGNLLRHIKL
log2 fold change of degron read counts [1]: -0.706
log2 fold change of degron read counts [2]: -2.38
log2 fold change of degron read counts [3]: -1.75
log2 fold change of degron read counts (compound: thalidomide): -1.28

B18: 46F_47S_49E_50I_52G_53A_54D_55F_67L_, Q9UKT9 (peptide)
chain: FSCEICGADFTQKGNLLRHIKL
log2 fold change of degron read counts [1]: 0.281
log2 fold change of degron read counts [2]: -0.67
log2 fold change of degron read counts [3]: -0.225
log2 fold change of degron read counts (compound: thalidomide): -0.832

B19: 46F_47S_49E_50I_52G_53A_54P_55F_67L_, Q9UKT9 (peptide)
chain: FSCEICGAPFTQKGNLLRHIKL
log2 fold change of degron read counts [1]: 3.54
log2 fold change of degron read counts [2]: 2.69
log2 fold change of degron read counts [3]: 1.29
log2 fold change of degron read counts (compound: thalidomide): 1.99

B20: 46F_47C_49E_50I_52G_53A_54D_55F_67L_, Q9UKT9 (peptide)
chain: FCCEICGADFTQKGNLLRHIKL
log2 fold change of degron read counts [1]: 0.103
log2 fold change of degron read counts [2]: -0.401
log2 fold change of degron read counts [3]: 0.273
log2 fold change of degron read counts (compound: thalidomide): -0.00478

B21: 46F_47K_49E_50I_52G_53A_54P_55F_67L_, Q9UKT9 (peptide)
chain: FKCEICGAPFTQKGNLLRHIKL
log2 fold change of degron read counts [1]: 2.99
log2 fold change of degron read counts [2]: 1.73
log2 fold change of degron read counts [3]: -0.501
log2 fold change of degron read counts (compound: thalidomide): 2.51
